Measured values published in the supplement of paper PMC8728848.
Many of the other results were omitted from the sample, so the strongest signals are more common in it than they were.

Key:
Experiment in all cases: glycan array binding signal (z-score within array); higher = stronger binding
Conditions in all cases: glycan notation: IUPAC condensed, linker removed
[1] = target: 3dGal(b1-3)[Fuc(a1-4)]Glc
In short: (§1)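 The Consortium for Functional Glycomics database supplied 3228 glycan arrays, of which those lacking an available protein sequence were dropped. The binding signal, a within-array Z-score, was averaged across arrays of the same protein sequence and across linkers. Negative scores can be read as non-binding.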

[2] = target: Fuc(a1-3)[3dGal(b1-4)]Glc
In short: as §1

[3] = target: Fuc(a1-3)[Gal(b1-4)]GlcNAc(b1-3)Gal(b1-4)Glc
In short: as §1

[4] = target: Fuc(a1-3)[Gal6S(b1-4)]GlcNAc(b1-3)Gal(b1-4)Glc
In short: as §1

Gal(a1-6)Glc = target: Gal(a1-6)Glc
In short: as §1

Gal(b1-4)Glc = target: Gal(b1-4)Glc
In short: as §1

[5] = target: Gal(b1-4)GlcNAc(b1-2)Man(a1-3)[Man(a1-6)]Man(b1-4)GlcNAc(b1-4)GlcNAc
In short: as §1

[6] = target: Gal(b1-4)GlcNAc(b1-3)[Fuc(a1-3)[Gal(b1-4)]GlcNAc(b1-6)]Gal(b1-4)Glc
In short: as §1

Glc(a1-3)Glc = target: Glc(a1-3)Glc
In short: as §1

[7] = target: Glc(a1-4)Glc(a1-4)Glc(a1-4)Glc(a1-4)Glc(a1-4)Glc(a1-4)Glc(a1-4)Glc
In short: as §1

[8] = target: Glc(a1-4)Glc(a1-4)Glc(a1-4)Glc(a1-4)Glc(a1-4)Glc(a1-4)Glc(a1-4)Glc(a1-4)Glc(a1-4)Glc
In short: as §1

[9] = target: Glc(a1-4)Glc(a1-4)Glc(a1-4)Glc(a1-4)Glc(a1-4)Glc(a1-4)Glc(a1-4)Glc(a1-4)Glc(a1-4)Glc(a1-4)Glc(a1-4)Glc
In short: as §1

[10] = target: Glc(a1-4)Glc(a1-4)Glc(a1-4)Glc(a1-4)Glc(a1-4)Glc(a1-4)Glc(a1-4)Glc(a1-4)Glc(a1-4)Glc(a1-4)Glc(a1-4)Glc(a1-4)Glc
In short: as §1

Glc(a1-6)Glc(a1-6)Glc = target: Glc(a1-6)Glc(a1-6)Glc
In short: as §1

[11] = target: Glc(b1-3)Glc(b1-3)Glc(b1-3)Glc
In short: as §1

Glc(b1-6)Glc = target: Glc(b1-6)Glc
In short: as §1

GlcA(b1-3)Gal(b1-4)Glc = target: GlcA(b1-3)Gal(b1-4)Glc
In short: as §1

[12] = target: GlcNAc(b1-2)[GlcNAc(b1-4)]Man(a1-3)[GlcNAc(b1-2)[GlcNAc(b1-4)][GlcNAc(b1-6)]Man(a1-6)][GlcNAc(b1-4)]Man(b1-4)GlcNAc(b1-4)GlcNAc
In short: as §1

[13] = target: GlcNAc(b1-3)[GlcNAc(b1-6)]Gal
In short: as §1

[14] = target: GlcNAc(b1-4)GlcNAc(b1-4)GlcNAc(b1-4)GlcNAc(b1-4)GlcNAc(b1-4)GlcNAc
In short: as §1

[15] = target: Kdn(a2-3)Gal(b1-3)GlcNAc(b1-3)Gal(b1-4)Glc
In short: as §1

[16] = target: Kdn(a2-3)Gal(b1-4)[Fuc(a1-3)]GlcNAc(b1-3)Gal
In short: as §1

Man(a1-3)Man = target: Man(a1-3)Man
In short: as §1

Man(a1-3)Man(b1-4)GlcNAc = target: Man(a1-3)Man(b1-4)GlcNAc
In short: as §1

[17] = target: Man(b1-4)Man(b1-4)Man(b1-4)Man(b1-4)Man(b1-4)Man
In short: as §1

[18] = target: Neu5Ac(a2-3)Gal(b1-3)GlcNAc(b1-3)[Fuc(a1-3)[Gal(b1-4)]GlcNAc(b1-6)]Gal(b1-4)Glc
In short: as §1

Neu5Ac(a2-3)Gal(b1-4)Glc = target: Neu5Ac(a2-3)Gal(b1-4)Glc
In short: as §1

[19] = target: Neu5Ac(a2-3)Gal(b1-4)[Fuc(a1-3)]GlcNAc(b1-6)Gal(b1-4)Glc
In short: as §1

[20] = target: Neu5Ac(a2-3)Gal6S(b1-4)[Fuc(a1-3)]GlcNAc(b1-3)Gal(b1-4)Glc
In short: as §1

[21] = target: Neu5Ac(a2-6)Gal(b1-3)GlcNAc(b1-3)[Fuc(a1-3)[Gal(b1-4)]GlcNAc(b1-6)]Gal(b1-4)Glc
In short: as §1

[22] = target: Neu5Ac(a2-8)Neu5Ac(a2-8)Neu5Ac(a2-3)Gal(b1-4)Glc
In short: as §1

[23] = target: Neu5Ac9Me(a2-3)Gal(b1-4)Glc
In short: as §1

[24] = target: Neu5Gc(a2-6)Gal(b1-4)GlcNAc(b1-2)Man(a1-3)[Neu5Gc(a2-6)Gal(b1-4)GlcNAc(b1-2)Man(a1-6)]Man(b1-4)GlcNAc(b1-4)GlcNAc
In short: as §1

[25] = target: Xyl(b1-2)[Man(a1-3)][Man(a1-6)]Man(b1-4)GlcNAc(b1-4)[Fuc(a1-3)]GlcNAc
In short: as §1

B1: ZG16p (Homo sapiens), O60844 (protein)
chain: ARSSSYSGEYGGGGGKRFSHSGNQLDGPITALRVRVNTYYIVGLQVRYGKVWSDYVGGRNGDLEEIFLHPGESVIQVSGKYKWYLKKLLFVTDKGRYLSFGKDSGTSFNAVPLHPNTVLRFISGRSGSLIDAIGLHWDVYPSSCSRC
- glycan array binding signal (z-score) [1]: -0.327
- glycan array binding signal (z-score) [2]: -0.025
- glycan array binding signal (z-score) [3]: -0.178
- glycan array binding signal (z-score) [4]: -0.328
- glycan array binding signal (z-score) (Gal(a1-6)Glc): -0.272
- glycan array binding signal (z-score) (Gal(b1-4)Glc): -0.133
- glycan array binding signal (z-score) [5]: -0.273
- glycan array binding signal (z-score) [6]: -0.328
- glycan array binding signal (z-score) (Glc(a1-3)Glc): 2.88
- glycan array binding signal (z-score) [7]: 1.93
- glycan array binding signal (z-score) [8]: 1.95
- glycan array binding signal (z-score) [9]: 4.4
- glycan array binding signal (z-score) [10]: 2.82
- glycan array binding signal (z-score) (Glc(a1-6)Glc(a1-6)Glc): 0.475
- glycan array binding signal (z-score) [11]: 0.797
- glycan array binding signal (z-score) (Glc(b1-6)Glc): 2.7
- glycan array binding signal (z-score) (GlcA(b1-3)Gal(b1-4)Glc): -0.328
- glycan array binding signal (z-score) [12]: -0.42
- glycan array binding signal (z-score) [13]: 0.435
- glycan array binding signal (z-score) [14]: -0.328
- glycan array binding signal (z-score) [15]: -0.328
- glycan array binding signal (z-score) [16]: -0.328
- glycan array binding signal (z-score) (Man(a1-3)Man): 2.78
- glycan array binding signal (z-score) (Man(a1-3)Man(b1-4)GlcNAc): 2.31
- glycan array binding signal (z-score) [17]: -0.328
- glycan array binding signal (z-score) [18]: -0.328
- glycan array binding signal (z-score) (Neu5Ac(a2-3)Gal(b1-4)Glc): -0.276
- glycan array binding signal (z-score) [19]: -0.328
- glycan array binding signal (z-score) [20]: -0.328
- glycan array binding signal (z-score) [21]: -0.328
- glycan array binding signal (z-score) [22]: -0.328
- glycan array binding signal (z-score) [23]: -0.328
- glycan array binding signal (z-score) [24]: -0.282
- glycan array binding signal (z-score) [25]: -0.369
